Measured values as given in PubChem BioAssay (NCATS).
Results filed as inconclusive are left out. Unmarked numbers belong to inactive results. Activity calls are given as the source filed them. Calls come from the whole dose curve; as a rule, active = well fitted cell-killing curve with a large enough effect; inconclusive = small, poorly fitted or top-dose-only effect, or effect the other way; inactive = flat fitted curve, though single readings scatter.

Assay: qHTS assay for cell viability of the p53RE-bla HCT-116 cell line (AID 743292); note: nearly all actives have a fitted effect of over 55% in size
Details: p53RE-bla HCT-116 viability, ATP luminescence, 16 h; series mostly up to 95 µM; activity change, negative = cytotoxicity: at the top concentration
In short: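 HCT-116 p53RE-bla cells seeded 4,000/well; 5 h at 37 C; compound (DMSO) added; 16 h at 37 C; CellTiter-Glo added, 30 min RT; luminescence read.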
% is set by controls: 0 for no effect and ±100 for the full control effect; potency is the fitted concentration of half-maximal effect.

Structure (SMILES) | activity change, negative = cytotoxicity [%] | Potency
CC/C(=N\OC/C=C/Cl)C1=C(O)CC(C2CCOCC2)CC1=O (stereo unspecified) | 4.14 | –
COc1cc(OC)nc(Sc2cccc(Cl)c2C(=O)O)n1 | 3.94 | –
CCOP(=O)(OCC)Oc1nc(Cl)c(Cl)cc1Cl | -1.46 | –
ClC1=C(Cl)C2(Cl)C3C4OC4C(Cl)C3C1(Cl)C2(Cl)Cl (stereo unspecified) | -8.65 | –
c1ccc2c(c1)oc1ccccc12 | 13.7 | –
C1CC[CH]([Sn]([CH]2CCCCC2)[CH]2CCCCC2)CC1 | – | 39.8 µM (active)
N#Cc1c[nH]cc1-c1cccc2c1OC(F)(F)O2 | 7.2 | –
CC(C)(C)OOC(C)(C)CCC(C)(C)OOC(C)(C)C | -6.15 | –
OC(c1ccc(Cl)cc1)(c1cncnc1)c1ccccc1Cl (stereo unspecified) | 1.05 | –
CNC(=O)O/N=C(\C)SC | -11.9 | –
O=C1C(Cl)=C(Cl)C(=O)c2ccccc21 | – | 50.1 µM (active)
